From PubChem BioAssay (NCATS)
A number with no mark means an inactive call. Records with an inconclusive call do not appear. Entries that show only a call come without a potency. The source made the active and inactive calls. The call rests on the fitted dose curve; in most records, active means well fitted curve in the direction sought with a large enough effect; inconclusive means small, poorly fitted or top-dose-only effect, or another doubt; inactive means no such curve, though single readings can be large; an effect the other way counts as inactive or inconclusive.

Tests used:
[1] = target: Glutathione peroxidase 1 (Homo sapiens) (UniProt P07203); assay: Primary qHTS Assay for Inhibitors of Recombinant Selenoprotein Glutathione Peroxidase 1 (GPX1) (AID 1845191); further: nearly all actives have a fitted effect of over 65% in size
How it was run: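 GR-coupled assay: compounds preincubated 30 min at room temperature with GPX1, then reaction started with CHP; final 10 nM GPX1, 1 mM GSH, 0.5 mM CHP, 0.5 mM NADPH, 100 nM GR, 0.01% BSA, pH 7.5 Tris buffer. NADPH fluorescence (340/450 nm) read at 0 and 15 min.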

[2] = target: Phospholipid hydroperoxide glutathione peroxidase GPX4 (Homo sapiens) (UniProt P36969); assay: Primary qHTS Assay for Inhibitors of Recombinant Selenoprotein Glutathione Peroxidase 4 (GPX4) (AID 1845192); further: nearly all actives have a fitted effect of over 65% in size; further: potency means the concentration at half of the fitted maximal effect; on activity change, negative = inhibition: series mostly up to about 50 µM
How it was run: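 GR-coupled assay: recombinant GPX4 preincubated 30 min with compound at room temperature; final 200 nM GPX4, 1 mM GSH, 0.5 mM cumene hydroperoxide, 0.5 mM NADPH, 100 nM GR, 0.01% BSA, pH 7.5 Tris. NADPH fluorescence (340/450 nm) read at 0 and 15 min.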

[3] = target: Luciferin 4-monooxygenase (Photinus pyralis) (UniProt P08659); assay: Primary firefly luciferase (FLuc) qHTS assay for identification of artifact compounds. (AID 1845220); further: nearly all actives have a fitted effect of over 60% in size; on activity change, negative = inhibition: series mostly up to about 54 µM
How it was run: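 Titrated compounds were incubated 15 min at RT, protected from light, with luciferin and ATP at 10 uM; reaction started with 10 nM FLuc, luminescence imaged at 5 min, and concentration-response fitted by Hill equation.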

[4] = Primary fluorescence-based thiol-reactive (MSTI) qHTS assay for identification of artifact compounds. (AID 1845221); further: nearly all actives have a fitted effect of over 65% in size; further: potency means the concentration at half of the fitted maximal effect;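 on activity change, negative = thiol reactive: series mostly up to about 54 µM; thiol-reactive compounds lower the probe fluorescence signal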
How it was run: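 Probe: MSTI 4 uM, PBS pH 7.4, 2% DMSO. Incubation 1 h, RT, light-protected. Readout fluorescence 525/598 nm.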

[5] = test system: Nanoluciferase (engineered Oplophorus gracilirostris luciferase); assay: Primary Nanoluciferase (NLuc) qHTS assay for identification of artifact compounds. (AID 1845222);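 further: NLuc secreted into diluted conditioned medium of S16 cells; series mostly up to about 54 µM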
How it was run: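 qHTS format, against NLuc in S16 cell-conditioned medium. Nano-Glo substrate 1:100 was added after 15 min at room temperature. Luminescence was taken after a further 5 min.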

[6] = Primary redox qHTS assay for identification of artifact compounds. (AID 1845223)
How it was run: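 Amplex Red (25 uM) and HRP (250 mU/mL) in HBSS, with compounds for 15 min, then 250 uM DTT for 30 min, room temperature, dark. Fluorescence 525/598 nm read; normalized to DMSO and 10 uM DA3003; Hill fit.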

Sequence of Glutathione peroxidase 1 (Homo sapiens) (P07203 whole entry, looked up): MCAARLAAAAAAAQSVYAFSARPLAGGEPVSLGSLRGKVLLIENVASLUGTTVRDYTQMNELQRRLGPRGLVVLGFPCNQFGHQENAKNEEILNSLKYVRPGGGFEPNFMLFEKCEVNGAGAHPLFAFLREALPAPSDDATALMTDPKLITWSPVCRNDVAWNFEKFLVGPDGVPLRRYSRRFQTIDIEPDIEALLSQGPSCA
Sequence of Phospholipid hydroperoxide glutathione peroxidase GPX4 (Homo sapiens) (P36969 whole entry, looked up): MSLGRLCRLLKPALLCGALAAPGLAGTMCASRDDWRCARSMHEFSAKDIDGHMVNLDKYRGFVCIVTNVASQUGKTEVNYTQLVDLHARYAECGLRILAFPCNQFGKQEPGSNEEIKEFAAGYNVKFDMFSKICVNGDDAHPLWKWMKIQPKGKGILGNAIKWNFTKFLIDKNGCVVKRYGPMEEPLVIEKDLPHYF

Compound | Potency [1] | Potency [2] | Potency [3] | Potency [4] | Potency [5] | Potency [6] | activity, negative = inhibition [1] | activity change, negative = inhibition [2] | activity change, negative = inhibition [3] | activity change, negative = thiol reactive [4] | activity, negative = inhibition [5] | redox activity (% of DA3003) [6]
C[C@@H]1O[C@@H](OC[C@H]2O[C@@H](OCCc3ccccc3)[C@H](O)[C@@H](O)[C@@H]2O)[C@H](O)[C@H](O)[C@H]1O | inactive | inactive | inactive | 2.6 µM (active) | inactive | inactive |  |  |  |  |  | 
O=C(CCO[C@@H]1O[C@H](CO)[C@@H](O)[C@H](O)[C@H]1O)c1ccc(O)cc1 | inactive | inactive | inactive | inactive | inactive | inactive |  |  |  |  |  | 
CCC(CC)n1ccc2c(C(=O)NCc3c(C)cc(C)[nH]c3=O)cc(C#N)cc21 | inactive | inactive | inactive | inactive | inactive | inactive |  |  |  |  |  | 
C[C@H]1CN(C[C@H](Cc2ccccc2)C(=O)NCC(=O)O)CC[C@@]1(C)c1cccc(O)c1 | inactive | inactive | inactive | inactive | inactive | inactive |  |  |  |  |  | 
CON(C)C(=O)N1N=C(c2cc(F)ccc2F)S[C@@]1(CCCN)c1ccccc1 | inactive | inactive | inactive | inactive | inactive | inactive |  |  |  |  |  | 
Cc1cn2c(N)c(Cl)cc(C(=O)NCC3CCN(CC(C)C)CC3)c2n1 | inactive | 22.7 µM (active) | inactive | inactive | inactive | inactive |  |  |  |  |  | 
COC1=CC(=O)O[C@@H](/C=C/c2ccccc2)[C@@H]1O | inactive | inactive | inactive | inactive | inactive | inactive |  |  |  |  |  | 
CC(C)(O)c1ccc2c(c1)C(O)CC1C(C)(C(=O)O)CCCC21C (stereo not drawn) | inactive | inactive | inactive | inactive | inactive | inactive |  |  |  |  |  | 
CC1(C)CCC(C)(C)c2cc3c(cc21)Sc1ccccc1N=C3c1ccc(C(=O)O)cc1 | inactive | inactive | inactive | inactive | inactive | inactive |  |  |  |  |  | 
CC(=C/C(=O)O)/C=C/[C@]1(O)[C@@]2(C)CO[C@]1(C)C[C@H](O[C@@H]1O[C@H](CO)[C@@H](O)[C@H](O)[C@H]1O)C2 | inactive | inactive | inactive | 9.22 µM (active) | inactive | inactive |  |  |  |  |  | 
C[C@@H]1C(=O)O[C@H]2CC34[C@H]5C[C@@H](C(C)(C)C)C36[C@@H](OC(=O)[C@@H]6O)O[C@@]4(C(=O)O5)[C@]21O (stereo partly drawn) | inactive | inactive | inactive | inactive | inactive | inactive |  |  |  |  |  | 
COc1c(C)c(OCC=C(C)C)cc2c1C(=O)NC2=O | inactive | inactive | inactive | inactive | inactive | inactive |  |  |  |  |  | 
COc1cc(/C=C/C(=O)OC2CC3CCC2(C)C3(C)C)ccc1O (stereo not drawn) | inactive | inactive | inactive | inactive | inactive | inactive |  |  |  |  |  | 
COc1ncc(-c2ccc3c(Nc4cc(Oc5cc(F)cc(F)c5)cc(C(=O)O)c4)c(S(=O)(=O)NC4CC4)cnc3c2)c(OC)n1 | inactive | inactive | inactive | inactive | inactive | inactive |  |  |  |  |  | 
COc1ccc(C(OC2OC(CO)C(O)C(O)C2O)C(C)O)cc1 (stereo not drawn) | inactive | inactive | inactive | 14.7 µM (active) | inactive | inactive |  |  |  |  |  | 
O=c1ccn(C2OC(CO)C(O)C2O)c(=O)[nH]1 (stereo not drawn) | inactive | inactive | inactive | inactive | inactive | inactive |  |  |  |  |  | 
NS(=O)(=O)NCCNc1nonc1C(=Nc1ccc(F)c(Br)c1)NO | inactive | inactive | inactive | inactive | inactive | inactive |  |  |  |  |  | 
CC1=C2[C@@H]([C@H](C)CC[C@H]2/C=C(\C)C(=O)O)[C@H](O)C1 | inactive | inactive | inactive | inactive | inactive | inactive |  |  |  |  |  | 
OCC1OC(Oc2cc(O)c3c(c2)OC(c2ccc(O)cc2)C(O)C3)C(O)C1O (stereo not drawn) | inactive | inactive | inactive | inactive | inactive | inactive |  |  |  |  |  | 
C[C@@H]1CC[C@H]2C(C)(C)[C@H](O)[C@H](O)C[C@]2(C)[C@@]12Cc1c(O)cc3c(c1O2)CNC3=O | inactive | inactive | inactive | inactive | inactive | inactive |  |  |  |  |  | 
C=C(C)C1CC2(CO)C(=CC1=O)CCC(O)C2C (stereo not drawn) | inactive | inactive | inactive | inactive | inactive | inactive |  |  |  |  |  | 
C[C@@H]1CC[C@]2(C)C3(C)CC[C@@]2(OC3=O)[C@@]12C[C@H](c1ccoc1)OC2=O | inactive | inactive | inactive | inactive | inactive | inactive |  |  |  |  |  | 

Compound | Potency [1] | Potency [2] | Potency [3] | Potency [4] | Potency [5] | Potency [6] | activity, negative = inhibition [1] | activity change, negative = inhibition [2] | activity change, negative = inhibition [3] | activity change, negative = thiol reactive [4] | activity, negative = inhibition [5] | redox activity (% of DA3003) [6]
CC1CC(O)CC(C)(C)C1(O)CCO (stereo not drawn) | inactive | inactive | inactive | inactive | inactive | inactive |  |  |  |  |  | 
CNC(=O)c1ccc2cc([C@@]3(O)CCn4cncc43)ccc2c1 | inactive | inactive | inactive | inactive | inactive | inactive |  |  |  |  |  | 
C=C1CC23CC1(O)CCC2C1=CC2OC(=O)C(C)(C2O)C1C3C(=O)O (stereo not drawn) | inactive | inactive | inactive | inactive | inactive | inactive |  |  |  |  |  | 
C=C1CC2[C@]3(C)C(=C(O)C(=O)[C@@]2(C)[C@]2(C(=O)OC)C(=O)C(C)OC(=O)[C@@]12C)C(C)(C)C(=O)CC3O (stereo partly drawn) | inactive | inactive | inactive | inactive | inactive | inactive |  |  |  |  |  | 
CC(=O)N1CCN(NC(=O)c2ccc(F)cc2)CC1 | inactive | inactive | inactive | inactive | inactive | inactive |  |  |  |  |  | 
CC(=O)OC1C=C(C(=O)O)C2(CO)CCC(C)C(C)(CCc3ccoc3)C2C1 (stereo not drawn) | inactive | inactive | inactive | inactive | inactive | inactive |  |  |  |  |  | 
OC[C@H]1O[C@@H](n2cnc3c(NCc4ccc(O)cc4)ncnc32)[C@H](O)[C@@H]1O | inactive | inactive | inactive | inactive | inactive | inactive |  |  |  |  |  | 
COC(=O)C1=CO[C@@H](O[C@@H]2O[C@H](CO)[C@@H](O)[C@H](O)[C@H]2O)[C@@H]2[C@@](C)(O)[C@@H](O)C[C@]12O | inactive | inactive | inactive | inactive | inactive | inactive |  |  |  |  |  | 
CC1NC(=O)C(Cc2c[nH]c3ccccc23)NC1=O (stereo not drawn) | inactive | inactive | inactive | inactive | inactive | inactive |  |  |  |  |  | 
CC(=O)c1c(O)cc2c(c1C)C(=O)CC(O)C2 (stereo not drawn) | inactive | inactive | inactive | 10.6 µM (active) | inactive | inactive |  |  |  |  |  | 
CC1OC(O[C@H]2[C@@H](O)C[C@@]3(C)C([C@H](O)C[C@]4(C)C3CC=C3C5CC(C)(C)CC[C@]5(C(=O)OC5OC(CO)C(O)C(O)C5OC5OCC(OC6OCC(OC7OCC(O)C(O)C7O)C(O)C6O)C(OC6OCC(O)(CO)C6O)C5O)CC[C@]34C)[C@]2(C)CO)C(O)C(O)C1O (stereo partly drawn) |  |  |  |  |  |  | -3.12% [at 9.52 µM] | -6.84% [at 9.73 µM] | 2.08% [at 11.6 µM] | 280% [at 11.5 µM] | 3.85% [at 11.6 µM] | 1.03% [at 11.5 µM]
CC(C)C(C#N)O[C@@H]1O[C@H](CO[C@@H]2OC[C@](O)(CO)[C@H]2O)[C@@H](O)[C@H](O)[C@H]1O (stereo partly drawn) | inactive | inactive | inactive | inactive | inactive | inactive |  |  |  |  |  | 
CCCCCCc1cccc(NC(=O)[C@H](N)CCP(=O)(O)O)c1 | inactive | inactive |  |  |  |  |  |  | 2.4% [at 11.6 µM] | 1.56% [at 11.5 µM] | 4.9% [at 11.6 µM] | -3.89% [at 11.5 µM]
C/C=C1/[C@H](O[C@@H]2O[C@H](CO)[C@@H](O)[C@H](O)[C@H]2O)OC=C(C(=O)OC)[C@H]1CC(=O)O[C@@H]1O[C@H](CO)[C@@H](O)[C@H](O)[C@H]1O | inactive | inactive | inactive | inactive | inactive | inactive |  |  |  |  |  | 
C=C1CC2C3(C)C(OC(C)=O)CC(=O)OC(C)(C)C3C(O)C(OC(C)=O)C2(C)C2C(=O)OC(C)C(=O)C12C (stereo not drawn) | inactive | inactive | inactive | inactive | inactive | inactive |  |  |  |  |  | 
COc1cc(/C=C/C(=O)OC2CC(C)=C(C(=O)O)/C2=C/CO[C@@H]2O[C@H](CO)[C@@H](O)[C@H](O)[C@H]2O)ccc1O (stereo partly drawn) | inactive | inactive | inactive | 4.12 µM (active) | inactive | inactive |  |  |  |  |  | 
Cn1ccnc1CCOC(c1cc2nccc(C(=O)O)c2[nH]1)c1ccccc1Cl (stereo not drawn) | inactive | inactive | inactive | inactive | inactive | inactive |  |  |  |  |  | 
CC(C)CNC(=O)/C=C/CCCCc1ccc2c(c1)OCO2 | inactive | inactive | inactive | inactive | inactive | inactive |  |  |  |  |  | 
CC1=C2C3OC(=O)C(C)C3(O)CCC2(C)CCC1=O (stereo not drawn) | inactive | inactive | inactive | 23.8 µM (active) | inactive | inactive |  |  |  |  |  | 
COc1cc(C(=O)OC[C@H]2O[C@H](O[C@@]3(CO)O[C@@H](CO)[C@H](O)[C@H]3O)[C@H](O)[C@@H](O)[C@@H]2O)ccc1O | inactive | inactive | inactive | inactive | inactive | inactive |  |  |  |  |  | 
C/C1=C\C[C@H](O[C@@H]2O[C@H](CO)[C@@H](O)[C@H](O)[C@H]2O)/C(C)=C/[C@H]2OC(=O)[C@H](C)[C@@H]2CC1 | inactive | inactive | inactive | 7.33 µM (active) | inactive | inactive |  |  |  |  |  | 
